Only some compounds are listed: those with a hit (about 12% of all), similar ones and a draw of the others.
Sfp inh – inhibitors of Bacillus subtilis Sfp phosphopantetheinyl transferase; Q9F4F7; Biochemical Sfp PPTase activity, qHTS; Potency, µM, for inactives: largest response in the series, negative = inhibition, most hits filed as inhibitors; 3.5% of 310,000 active; AID 1490;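 note: the enzyme is Sfp with the accession as filed and its product quenches rhodamine fluorescence; 0% = enzyme reaction without inhibitor and -100% = no enzyme wells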
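After 15 min at room temperature with compound, 15 nM Sfp received 5 uM rhodamine-CoA plus 12.5 uM BHQ-2-ybbR (50 mM Hepes pH 7.6, 10 mM MgCl2). Rate came from the fluorescence difference over 30 min, ex 525/em 598 nm.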
RORgamma inh – ROR gamma (mouse) transcription inhibition | P51450 | Drosophila S2 Gal4-RORgamma UAS-luciferase reporter, 20 h | Potency, µM (titrated, usually from 53.6 µM), for the others: at the highest dose activity change, negative = inhibition, actives largely listed as inhibitors | 5.4% of 310,000 active; note: nearly all actives have a fitted effect of over 60% in size
Target sequence (P51450 whole entry, looked up, the tested form may be a part): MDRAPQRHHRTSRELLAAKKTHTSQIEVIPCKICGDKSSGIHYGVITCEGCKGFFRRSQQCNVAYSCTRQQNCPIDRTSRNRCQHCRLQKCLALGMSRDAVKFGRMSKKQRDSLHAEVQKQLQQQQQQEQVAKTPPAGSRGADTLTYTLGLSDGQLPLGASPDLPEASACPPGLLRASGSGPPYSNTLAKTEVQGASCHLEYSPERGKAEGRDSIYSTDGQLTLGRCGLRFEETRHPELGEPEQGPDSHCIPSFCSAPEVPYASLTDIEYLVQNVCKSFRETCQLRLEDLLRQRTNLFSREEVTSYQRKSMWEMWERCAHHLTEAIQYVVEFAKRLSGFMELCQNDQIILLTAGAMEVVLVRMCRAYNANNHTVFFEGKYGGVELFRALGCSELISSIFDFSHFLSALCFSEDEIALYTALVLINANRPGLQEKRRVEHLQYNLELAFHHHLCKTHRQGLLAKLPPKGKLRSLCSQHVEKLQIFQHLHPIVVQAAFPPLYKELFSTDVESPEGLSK
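Schneider cells (Drosophila), stable Gal4 DBD–ROR gamma + UAS-luc; 1 hr cmpd preincubation; Cu2+ induction 700 uM final; 20 hr ambient; luminescence.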
PLK1 PBD block – blocks phosphopeptide binding to human PLK1 polo-box domain; P53350; Plk1 PBD binding of FITC phosphopeptide, fluorescence polarization; Potency, µM, for inactives: max response, negative = inhibition, usual class: inhibitors; 2.8% of 360,000 active; AID 720504; note: series mostly up to about 57 µM; nearly all actives have a fitted effect of over 65% in size
VP16 counter – inhibits Gal4-VP16 luciferase reporter, ROR gamma counter-screen. Drosophila S2 Gal4-VP16 UAS-luciferase, luminescence, 20 h. Potency, µM (doses to about 53.6 µM), for the others: at the highest dose activity, negative = inhibition, most hits filed as inhibitors. 3.5% of 310,000 active. AID 2546;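 note: Gal4-VP16 expression switched on by copper sulfate through the metallothionein promoter; nearly all actives have a fitted effect of over 50% in size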
ALDH1A1 inh – inhibitors of human aldehyde dehydrogenase 1A1; P00352; Purified ALDH1A1, NADH fluorescence, propionaldehyde substrate; Potency, µM (series often up to 75.3 µM), for inactives: at the top dose activity, negative = inhibition, usual class: inhibitors; 7.3% of 220,000 active; active = well fitted inhibition curve with a large enough effect, not every such curve was filed as active; inconclusive = small, poorly fitted or top-dose-only effect, or another doubt; inactive = no such curve, though single readings can be large or run the other way;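 note: plate controls were no enzyme wells and a reference inhibitor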
* marks the source's active call; other numbers are inactive results; ! = not confirmed by another sample; [ ] = remark or other dose. Unless noted, calls come from the whole dose curve; as a rule, active = well fitted curve in the direction sought with a large enough effect; inconclusive = small, poorly fitted or top-dose-only effect, or another doubt; inactive = no such curve, though single readings can be large; an effect the other way counts as inactive or inconclusive. Unless noted, % is set by controls: 0 for no effect and ±100 for the full control effect; potency is the fitted concentration of half-maximal effect.

Results for C/C(=N\NC(=O)c1ccc(Br)cc1)C1C(=O)c2ccccc2C1=O ?
Sfp inh: 2%; RORgamma inh: 4µM*; PLK1 PBD block: inconclusive; VP16 counter: 3.5µM*; ALDH1A1 inh: -2%

What do the screens show for `CCOc1cc(N2CCOCC2)c(OCC)cc1NC(=O)COC(=O)c1ccc([N+](=O)[O-])o1`?
PLK1 PBD block: -3%

What do the screens show for `COc1ccc(C2/C(=C(\O)c3ccc4c(c3)OCCO4)C(=O)C(=O)N2Cc2ccco2)c(OC)c1` (stereo not given)?
Sfp inh: -23%; RORgamma inh: -15%; PLK1 PBD block: -13%; VP16 counter: 3%; ALDH1A1 inh: 10%

How did COC(=O)[C@@]12C[C@@H](CC(=O)NCc3ccc(C)o3)C(=O)N(Cc3cccc4ccccc34)C1=CCC(C)(C)C2 do in these assays?
PLK1 PBD block: -5%

What do the screens show for `Cc1cc2c(cc(C(=O)NCc3cccnc3)n2Cc2ccc(Cl)cc2)o1`?
Sfp inh: 45µM*; RORgamma inh: 37%; PLK1 PBD block: -10%; VP16 counter: -3%; ALDH1A1 inh: 6.3µM*

Results for CCOC(=O)C1CCCN(C(=O)c2sc3nc(-c4ccc(F)cc4)cn3c2C)C1 (stereo not given) ?
Sfp inh: -3%; RORgamma inh: 41%; PLK1 PBD block: -14%; VP16 counter: -4%; ALDH1A1 inh: 10µM*

How did O=C(Nc1nccs1)c1ccc(COc2c(F)c(F)cc(F)c2F)cc1 do in these assays?
Sfp inh: -1%; RORgamma inh: 11µM*; PLK1 PBD block: -1%; VP16 counter: -13%

How did Cc1ccc(C(c2nnnn2C(C)(C)C)N2CCC(C)CC2)cc1 (stereo not given) do in these assays?
Sfp inh: -7%; RORgamma inh: inconclusive; PLK1 PBD block: -4%; VP16 counter: -16%; ALDH1A1 inh: -10%

How did Cc1ncc(CN2CCCC(C(=O)Nc3ccc(-c4cscn4)cc3)C2)cn1 (stereo not given) do in these assays?
Sfp inh: 6%; RORgamma inh: inconclusive; PLK1 PBD block: 10%; VP16 counter: 21%

Results for CCOC(=O)c1ccc(N2C(=O)CC(N3CCN(Cc4ccccc4)CC3)C2=O)cc1 (stereo not given) ?
Sfp inh: 18%; RORgamma inh: -19%; PLK1 PBD block: -13%; VP16 counter: -3%; ALDH1A1 inh: 28µM*

What do the screens show for `O=C1CCC(C(=O)NCc2cccnc2)N1` (stereo not given)?
Sfp inh: 11%; RORgamma inh: -20%; PLK1 PBD block: 30µM*; VP16 counter: -9%; ALDH1A1 inh: 8%

How did C=C1CN(C(C(=O)OC)C(C)C)S(=O)(=O)c2ccc(F)cc21 (stereo not given) do in these assays?
Sfp inh: 14%; RORgamma inh: -2%; VP16 counter: -6%

How did Cn1c(-c2sc3cc(C(F)(F)F)cnc3c2-c2cccs2)n[nH]c1=S do in these assays?
Sfp inh: -5%; RORgamma inh: 2.8µM*; PLK1 PBD block: -13%; VP16 counter: -7%; ALDH1A1 inh: inconclusive

What do the screens show for `Cc1cc(N2CCN(C(C(=O)NC3CCCC3)c3ccco3)CC2)c2ccccc2n1` (stereo not given)?
PLK1 PBD block: 0%

How did Cc1ccccc1N=C1NC(=O)/C(=C/c2cccn2-c2cccc(C(=O)O)c2)S1 do in these assays?
Sfp inh: 0%; RORgamma inh: 16%; PLK1 PBD block: 17µM*; VP16 counter: 3%[10 µM]; ALDH1A1 inh: -1%

Results for CC1=C(/C=C/C(C)=C/C=C/C(C)=C/C(=O)Nc2ccc(O)cc2)C(C)(C)CCC1 ?
Sfp inh: 28%; RORgamma inh: 4.5µM*!; PLK1 PBD block: -9%; VP16 counter: 5µM*!; ALDH1A1 inh: 20µM*!

What do the screens show for `CN(C)/N=C/c1ccc([N+](=O)[O-])cc1[N+](=O)[O-]`?
Sfp inh: 56µM*; RORgamma inh: -35%; PLK1 PBD block: -17%; VP16 counter: 5%; ALDH1A1 inh: inconclusive

Results for Cc1ccc(C(=O)Nc2ccc(S(=O)(=O)NCc3ccco3)cc2)cc1 ?
Sfp inh: -19%; RORgamma inh: -5%; PLK1 PBD block: -5%; VP16 counter: -15%; ALDH1A1 inh: inconclusive

Results for CCc1ccc(C2=NN(C(C)=O)C(c3ccco3)C2)cc1 (stereo not given) ?
Sfp inh: 25µM*; RORgamma inh: 3%; PLK1 PBD block: 2%; VP16 counter: -7%; ALDH1A1 inh: -7%

How did OCCN(CCO)c1ncnc2c1sc1nc(N3CCOCC3)c3c(c12)CCCC3 do in these assays?
Sfp inh: -18%; RORgamma inh: 41%; PLK1 PBD block: 0%; VP16 counter: inconclusive; ALDH1A1 inh: inconclusive

How did Cc1nc(C(F)(F)F)ccc1C(=O)N1CCC1(C)C(=O)NS(=O)(=O)c1ccc2ccccc2c1 (stereo not given) do in these assays?
PLK1 PBD block: -12%

How did COc1ccc(-n2c(=S)[nH]c3cc(C(=O)O)ccc3c2=O)cc1 do in these assays?
Sfp inh: -37%; RORgamma inh: 2%; PLK1 PBD block: -4%; VP16 counter: 0%; ALDH1A1 inh: -8%

Results for CC1Cc2ccccc2N1Cc1nc2cc(C(F)(F)F)ccc2c(=O)[nH]1 (stereo not given) ?
Sfp inh: 15%; RORgamma inh: 1%; PLK1 PBD block: -6%; VP16 counter: -2%; ALDH1A1 inh: inconclusive

What do the screens show for `O=C(NC(=S)Nc1ccc2c(c1)OCCO2)c1cccc(Br)c1`?
Sfp inh: -6%; RORgamma inh: 5µM*; PLK1 PBD block: 2%; VP16 counter: inconclusive; ALDH1A1 inh: 14µM*

What do the screens show for `Cc1cccc(CNc2ncnc3ccc(-c4ccccc4CN(C)C)cc23)c1`?
Sfp inh: -9%; RORgamma inh: inconclusive; VP16 counter: -2%; ALDH1A1 inh: inconclusive

How did Clc1ccc(CSc2nnc(CN3CCOCC3)n2-c2ccccc2)cc1Cl do in these assays?
Sfp inh: 10%; RORgamma inh: 36%; PLK1 PBD block: -6%; VP16 counter: 3%; ALDH1A1 inh: 18µM*

How did COc1cccc(CCc2ccccc2OCC(CN(C)C)OC(=O)CCC(=O)O)c1 (stereo not given) do in these assays?
Sfp inh: 24%; RORgamma inh: 31%; VP16 counter: 6%

How did Cc1ccc(C)c(S(=O)(=O)N=Nc2c(O)[nH]c3ccccc23)c1 do in these assays?
Sfp inh: -19%; RORgamma inh: 0%; PLK1 PBD block: -18%; VP16 counter: 8%; ALDH1A1 inh: 10µM*

Results for Cc1ccc(S(=O)(=O)NCC23C=CC(O2)C2C(=O)N(c4ccccc4)C(=O)C23)cc1 (stereo not given) ?
Sfp inh: 28µM*; RORgamma inh: 8.9µM*; PLK1 PBD block: -5%; VP16 counter: inconclusive; ALDH1A1 inh: 3.5µM*

Results for CC1(C)OC(=O)C2=C(C[C@@H](C3CCCCC3)O[C@H]2c2ccc(F)cc2)O1 ?
PLK1 PBD block: -6%

Results for Cc1cc(OC(C)C)nc(-c2ccccc2O)n1 ?
Sfp inh: -1%; RORgamma inh: -11%; PLK1 PBD block: -5%; VP16 counter: 10%; ALDH1A1 inh: 14%

What do the screens show for `O=C(O)C(=O)/C(=C\c1ccccc1)c1ccc2ccccc2n1`?
Sfp inh: -1%; RORgamma inh: -23%; PLK1 PBD block: -6%; VP16 counter: 10%; ALDH1A1 inh: inconclusive

Results for CN(c1ncc(C(F)(F)F)cc1Cl)n1cc(C(N)=O)c2ccccc2c1=O ?
Sfp inh: -1%; RORgamma inh: 5%; PLK1 PBD block: -18%; VP16 counter: -2%; ALDH1A1 inh: 25µM*

What do the screens show for `CCOC(=O)C(=O)N(C)c1c(CC)nc2c(OCc3cccc(OC)c3)cccn12`?
PLK1 PBD block: -10%

Compound activity: PubChem, National Center for Advancing Translational Sciences (NCATS)
